Laboratory results reported in the supplement of paper PMC11624193, “Coupling cellular drug-target engagement to downstream pharmacology with CeTEAM” (Nature Communications, 2024).
Several values for one entry are separate records, joined by “and”; a condition that tells them apart may be missing. Equal values may be shown once. Where a name gives a salt, the structure may show the parent alone. Values without a mark were called inactive.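 Rule for the calls: active = log2 fold change beyond 2 SD from the library mean after excluding viability outliers; inactive = within 2 SD.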

biological target: PARP1 L713F-nLuc biosensor (HCT116) (UniProt P09874); test: PARP1 L713F-nLuc/akaLuc ratio relative to DMSO control (biosensor stabilization) (fold change); higher = more PARP1 biosensor stabilization (target engagement / stabilizer), active = hit call of the paper; conditions: stock concentration (mM; final µM = stock mM x 1): 10; 24 h
Sequence (P09874 whole entry L713F, looked up): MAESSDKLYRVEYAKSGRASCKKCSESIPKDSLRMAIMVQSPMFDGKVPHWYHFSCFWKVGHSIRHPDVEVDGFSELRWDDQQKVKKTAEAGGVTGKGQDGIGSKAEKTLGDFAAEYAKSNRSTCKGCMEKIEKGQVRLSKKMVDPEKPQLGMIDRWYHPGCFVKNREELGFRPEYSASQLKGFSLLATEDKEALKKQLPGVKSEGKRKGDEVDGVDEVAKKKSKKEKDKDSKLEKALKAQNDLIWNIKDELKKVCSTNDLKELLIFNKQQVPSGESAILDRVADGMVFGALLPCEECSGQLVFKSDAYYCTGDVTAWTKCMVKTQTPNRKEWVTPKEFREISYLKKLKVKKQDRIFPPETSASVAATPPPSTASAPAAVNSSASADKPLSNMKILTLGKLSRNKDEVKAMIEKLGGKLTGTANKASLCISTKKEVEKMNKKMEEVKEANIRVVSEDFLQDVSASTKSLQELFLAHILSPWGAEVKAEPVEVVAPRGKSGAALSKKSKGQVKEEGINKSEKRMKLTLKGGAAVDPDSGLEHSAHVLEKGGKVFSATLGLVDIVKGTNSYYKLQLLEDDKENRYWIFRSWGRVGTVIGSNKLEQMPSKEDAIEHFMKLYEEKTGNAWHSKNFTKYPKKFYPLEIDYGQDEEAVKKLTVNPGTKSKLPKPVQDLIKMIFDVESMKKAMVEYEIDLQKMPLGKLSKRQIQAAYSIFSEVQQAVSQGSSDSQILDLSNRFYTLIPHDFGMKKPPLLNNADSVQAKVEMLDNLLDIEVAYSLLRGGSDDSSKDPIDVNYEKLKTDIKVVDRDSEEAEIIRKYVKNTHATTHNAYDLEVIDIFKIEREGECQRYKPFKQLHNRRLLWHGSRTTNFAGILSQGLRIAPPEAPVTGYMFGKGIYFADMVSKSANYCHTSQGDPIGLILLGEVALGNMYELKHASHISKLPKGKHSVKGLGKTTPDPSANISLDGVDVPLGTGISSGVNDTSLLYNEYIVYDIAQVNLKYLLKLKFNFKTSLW

Compound	PARP1 L713F-nLuc/akaLuc ratio
CCCCCCCCCCCCC/C=C/[C@@H](O)[C@@H](N)CO [D-erythro-Sphingosine]	1.21
NC(=O)NO [Hydroxyurea]	0.953
COc1ccc(NC(=O)c2ccc(NC3=C(C)C(=O)CC3)c(Cl)c2)cc1	0.879
N#Cc1ccc2ncnc(NCCc3ccccc3)c2c1 [Senexin A]	1.24
CCOC(=O)c1cnc(NC2(c3ccccc3)CC2)nc1	0.982
NC(=O)C1CCN(CC(=O)Nc2ccc(Br)cc2)CC1	0.965
Cc1ncc(Cl)cc1NCc1ccc(C(=O)N[C@@H](CC2CCCC2)C(=O)NC2CC2)s1	0.585
CN(C)C(=N)NC(=N)N [Metformin]	1.5
COc1ccc(S(=O)(=O)Nc2cc(-c3csc(C#N)c3)ccc2C)cc1	1.24
CCCCCCCCCCCCC/C=C/[C@@H](O)[C@H](CO)NC(=O)CCCCCCC [C8-Ceramide]	0.658
CO[C@H]1C(=O)[C@]2(C)[C@@H](OC)C[C@H]3OC[C@@]3(OC(C)=O)[C@H]2[C@H](OC(=O)c2ccccc2)[C@]2(O)C[C@H](OC(=O)[C@H](O)[C@@H](NC(=O)OC(C)(C)C)c3ccccc3)C(C)=C1C2(C)C [Cabazitaxel]	1.2
O=C(Nc1ccc2c(O)cc(S(=O)(=O)O)cc2c1)Nc1ccc2c(O)cc(S(=O)(=O)O)cc2c1 [AMI-1 (free acid)]	1.04
CCS(=O)(=O)N1CCN(c2ccc(Nc3ncc(C(N)=O)c(NC4CC4)n3)cc2)CC1 [Cerdulatinib]	1.82
CNC(=O)c1cc(Oc2ccc(NC(=O)Nc3ccc(Cl)c(C(F)(F)F)c3)c(F)c2)ccn1 [Regorafenib (BAY 73-4506)]	0.687
C[C@@H]1CC[C@@]2(OC1)O[C@H]1C[C@H]3[C@@H]4CC=C5C[C@@H](O[C@@H]6O[C@H](CO)[C@@H](O[C@@H]7O[C@@H](C)[C@H](O[C@@H]8O[C@@H](C)[C@H](O)[C@@H](O)[C@H]8O)[C@@H](O)[C@H]7O)[C@H](O)[C@H]6O[C@@H]6O[C@@H](C)[C@H](O)[C@@H](O)[C@H]6O)CC[C@]5(C)[C@H]4CC[C@]3(C)[C@@]1(O)[C@@H]2C [Paris saponin VII]	1.01
CCn1c(-c2nonc2N)nc2c(C#CC(C)(C)O)ncc(OC[C@H]3CCCNC3)c21	1.03 and 0.895
CC(=O)N1CCC(Nc2cc(C(=O)NC[C@H](O)CN3CCc4ccccc4C3)ncn2)CC1	0.707
Cc1cc(Nc2cc3ncccc3c(N[C@@H]3C[C@H]4CC[C@@H](C3)N4CCC#N)n2)n[nH]1 [Izencitinib]	0.804
Cc1ccc(=O)n(-c2ccccc2)c1 [Pirfenidone]	0.824

Compound	PARP1 L713F-nLuc/akaLuc ratio
C[C@H](NC(=O)/C(C#N)=C/c1cccc(Br)n1)c1ccccc1	0.804
CCCC(CCC)C(=O)O [Valproic acid (sodium salt)]	0.704
COc1nc(N)nc2c1ncn2[C@@H]1O[C@H](CO)[C@@H](O)[C@@H]1O [Nelarabine]	1.15
NC(=O)c1ncn(C2OC(CO)C(O)C2O)c1N (configuration not stated) [AICAR (phosphate)]	1.04
CN(C)CCCn1cc(C2=C(c3c[nH]c4ccccc34)C(=O)NC2=O)c2ccccc21 [Bisindolylmaleimide I]	26.8 (active)
Nc1nc(=S)c2[nH]cnc2[nH]1 [6-Thioguanine]	1.43
O=C(O)CC1CC(c2ccccc2)=NO1 (configuration not stated)	1.72
Cn1cncc1[C@@](N)(c1ccc(Cl)cc1)c1ccc2c(c1)c(-c1cccc(Cl)c1)cc(=O)n2C [Tipifarnib]	0.456
Cc1cc([C@@H](C)Nc2ccccc2C(=O)O)c2nc(N3CCOCC3)cc(=O)n2c1	0.617
CONC(=O)c1ccccc1Nc1cc(Nc2cc(C)nn2C(C)C)ncc1Cl	0.987
CNc1nc(NC2CCN(Cc3ccc4c(cc(C#N)n4CC45CC(NC=O)(C4)C5)c3C)CC2)c2cc(CC(F)(F)F)sc2n1	1.38
Cc1cc(Nc2cc(N3CCN(C)CC3)nc(Sc3ccc(NC(=O)C4CC4)cc3)n2)n[nH]1 [Tozasertib]	0.774
CCS(=O)(=O)N1CC(CC#N)(n2cc(-c3ncnc4[nH]ccc34)cn2)C1 [Baricitinib (phosphate)]	1.19
CN(C)C(=O)/C(C#N)=C/c1ccc(-c2nc3cnc4[nH]ccc4c3n2C2CCCCC2)o1	1.08
O=C(O)c1ccc(O)c2ncccc12	0.734
CN(C)C(=N)N=C(N)N [Metformin D6 (hydrochloride)]	1.08
O=C(NCCCc1ccccc1)c1cccc(-c2cc(O)c3ncccc3c2)c1	0.729
COc1ccc(C2CC(c3ccccc3)=NN2c2ccc(S(N)(=O)=O)cc2)cc1 (configuration not stated)	1.29
